Reference: publication PMC4336329 (PLoS ONE, 2015)
The whole screen tested about 310,000 compounds, of which about 14,000 (4.5%) showed an effect of 50% or more. The effect is printed as a negative number. This excerpt belongs to a sample that is enriched for strong results.

The compounds below were run against human ether-à-go-go-related gene (hERG) potassium channel (human, UniProt Q12809) (assay: primary screen, population patch clamp on CHO cells stably expressing hERG; higher = less effect of the substance).
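Further: peak tail current of the secondary pulse compared with the same well before compound.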

Sequence of human ether-à-go-go-related gene (hERG) potassium channel (Q12809 whole entry, looked up): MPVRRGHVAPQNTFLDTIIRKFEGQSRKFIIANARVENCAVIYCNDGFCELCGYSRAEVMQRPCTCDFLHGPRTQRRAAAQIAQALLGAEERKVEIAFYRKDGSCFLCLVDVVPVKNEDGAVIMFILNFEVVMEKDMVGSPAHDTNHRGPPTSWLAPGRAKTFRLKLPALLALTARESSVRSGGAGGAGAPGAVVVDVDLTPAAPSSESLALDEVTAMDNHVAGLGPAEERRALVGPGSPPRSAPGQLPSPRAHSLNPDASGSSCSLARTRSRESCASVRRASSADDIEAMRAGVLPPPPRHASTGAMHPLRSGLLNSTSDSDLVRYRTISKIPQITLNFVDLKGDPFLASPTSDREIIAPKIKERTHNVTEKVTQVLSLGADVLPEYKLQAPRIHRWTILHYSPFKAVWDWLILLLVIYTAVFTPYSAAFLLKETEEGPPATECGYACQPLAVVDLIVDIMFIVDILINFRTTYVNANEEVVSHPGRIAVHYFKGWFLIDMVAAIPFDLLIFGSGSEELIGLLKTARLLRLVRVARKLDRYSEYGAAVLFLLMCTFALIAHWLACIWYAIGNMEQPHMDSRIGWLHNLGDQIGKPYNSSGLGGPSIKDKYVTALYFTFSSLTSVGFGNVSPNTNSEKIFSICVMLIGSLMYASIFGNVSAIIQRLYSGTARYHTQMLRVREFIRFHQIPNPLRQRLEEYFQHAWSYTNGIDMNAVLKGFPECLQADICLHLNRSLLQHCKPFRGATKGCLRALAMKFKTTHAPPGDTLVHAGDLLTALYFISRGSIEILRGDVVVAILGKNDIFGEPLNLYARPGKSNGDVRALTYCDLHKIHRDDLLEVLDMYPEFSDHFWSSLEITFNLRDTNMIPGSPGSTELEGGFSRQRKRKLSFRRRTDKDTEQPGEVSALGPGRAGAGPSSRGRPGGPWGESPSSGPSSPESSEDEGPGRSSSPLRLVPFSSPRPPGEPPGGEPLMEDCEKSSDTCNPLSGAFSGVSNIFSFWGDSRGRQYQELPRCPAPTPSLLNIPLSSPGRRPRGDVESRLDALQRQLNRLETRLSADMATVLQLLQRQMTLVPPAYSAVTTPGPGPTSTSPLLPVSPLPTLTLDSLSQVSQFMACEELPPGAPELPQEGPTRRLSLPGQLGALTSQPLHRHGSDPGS

Compound | hERG current change (%, negative = inhibition) at 10uM
CCN1CCN(C(c2cccs2)C(C)NC(=S)Nc2cc(C)ccc2C)CC1 (stereo not drawn) | -68.5%
CC(C)(C)c1ccc(C(=O)Oc2ccc3c(c2)OCC3=O)cc1 | 2.55%
Cc1cccc(NC(=O)CSCC(=O)Nc2ccccc2N2CCCC2)c1 | -90%
O=C(c1ccccc1)N1CCN(c2ccc([N+](=O)[O-])cc2-n2cccc2)CC1 | -54.5%
O=C(NCCSCc1ccccc1)c1ccc(C2SCC(=O)N2Cc2ccccc2)cc1 (stereo not drawn) | -8.07%
c1ccc2c(CN3CCCCC3)c[nH]c2c1 | -38%
COc1ccc(S(=O)(=O)N2CCCCCC2)cc1C(=O)N(C)Cc1ccc(Cl)cc1Cl | -23.1%
CC(C)c1ccc2c(c1)C(N1CCNCC1)Cc1ccc(F)cc1S2.O.O=C(O)/C=C\C(=O)O (stereo not drawn) | 5.51%
Cc1ccc(CC(=O)Nc2ccc(S(=O)(=O)Nc3ncccn3)cc2)cc1 | 19.9%
COc1ccc(/C=N/N=C/c2c[nH]c(=O)c(C#N)c2Nc2ccccc2)cc1 | 5.81%
CN(Cc1ccccn1)C(=O)CC1C(=O)NCCN1Cc1ccc(F)cc1Cl (stereo not drawn) | 16.4%
O=c1c2ccccc2ncn1-c1ccc(Br)cc1[N+](=O)[O-] | -61.4%
COc1ccc(-c2cc(=O)oc3cc(OC(C)C(=O)NCc4ccccn4)ccc23)cc1 (stereo not drawn) | -54.8%
CC(=O)N(C)C1=C(O)c2ccccc2C(=O)C1=O | 22.3%
CCOC(=O)C1CCCN(Cc2cccc(Cl)c2)C1 (stereo not drawn) | -8.02%
CC1(C)Cc2c(sc(NC(=O)C(C)(C)C)c2C#N)C(C)(C)N1 | 3.16%
COCC(C)N=C1NN=C(c2cc(C)n(Cc3ccccc3Cl)c2C)CS1 (stereo not drawn) | -9.9%
Cc1cc(=O)oc2cc(OCCSCCN3CCCCC3)ccc12 | -16.5%
C=CCn1c(O)c(C(C)=Nc2cccc(C(=O)O)c2)c(=O)[nH]c1=O | 1.4%
CCC(C)(C)n1nnnc1C(c1ccc2ncccc2c1)N1CCN2CCCC2C1 (stereo not drawn) | -10.8%
NC(=O)c1cc([N+](=O)[O-])cc2c1C=Cc1ccccc1O2 | 2.92%

Compound | hERG current change (%, negative = inhibition) at 10uM
O=[N+]([O-])c1cc(S(=O)(=O)C(F)(F)F)ccc1NCC1CCCO1 (stereo not drawn) | 16.5%
O=C(COc1coc(CN2CCc3ccccc3C2)cc1=O)Nc1cccc([N+](=O)[O-])c1 | 2.89%
COc1cc(OC)c(NC(=O)CS(=O)(=O)Cc2nc(-c3ccc(C)cc3)oc2C)cc1Cl | 11.5%
O=C(O)c1ccc([N+](=O)[O-])c2c1C(=O)c1ccccc1C2=O | 23.5%
Cc1ccc(NS(=O)(=O)c2ccc(C(=O)N3CC(C)CC(C)C3)cc2)cc1 (stereo not drawn) | -58.7%
O=C(NCCCN=C1NS(=O)(=O)c2ccccc21)c1ccc(S(=O)(=O)N2CCOCC2)cc1 | 4.24%
O=C1CC(=C(c2ccccc2)c2ccccc2)C(=O)N1CCCN1CCN(c2cccc(Cl)c2)CC1 | 1.35%
COc1ccc(COCC(O)CN2CCOCC2)cc1OC.Cl (stereo not drawn) | 20.8%
CCN1CCCC1CN(Cc1cc2ccc(C)cc2[nH]c1=O)C(=S)Nc1ccccc1OC (stereo not drawn) | 46.7%
COc1ccc(S(N)(=O)=O)cc1C(=O)NCC(C)(C)N1CCCCC1 | -15.2%
CN(CC(=O)Nc1ccc(F)c(F)c1F)C1CCCCC1 | -52.5%
CNC(=S)N(Cc1ccc(OC)cc1)Cc1cc2ccc(C)cc2[nH]c1=O | 14%
CCc1ccc(NC(=O)COn2nnc3ccc(S(=O)(=O)N(C)C)cc32)cc1 | -29.1%
Cc1ccccc1C(=O)NCCCn1ccnc1 | 18.3%
O=C(Cn1cnnn1)Nc1cccc(S(=O)(=O)N2CCCCC2)c1 | 18.2%
CC[N+](C)(C)CC/C=C1/c2ccccc2Sc2ccc(Cl)cc21.[Br-] | -25.3%
CCOc1ccc(CN2CCN(Cc3[nH]c4ccc(OC)cc4c3C)CC2CCO)cc1 (stereo not drawn) | -77.9%
C=C(C)Cn1c(-c2ccccc2)nc2ccccc21 | -64.9%
CCO[C@@H]1OC(C(=O)N2CCOCC2)=C[C@H](c2cn(C(C)=O)c3ccccc23)[C@H]1CCCO | -20.3%
Cc1c(NC(=O)CN2CCN(c3ccc([N+](=O)[O-])cc3)CC2)c(=O)n(-c2ccccc2)n1C | -50.1%
Cc1cccc(/C(N)=N/OC(=O)Cc2cccs2)c1 | -12.4%

Compound | hERG current change (%, negative = inhibition) at 10uM
COc1cccc(N2CCN(C3CC(=O)N(c4cccc(Cl)c4)C3=O)CC2)c1 (stereo not drawn) | -14.4%
CCN(CC)c1ccc(C(=O)OCC(=O)Nc2sccc2C#N)cc1 | 12.2%
Nc1c2c(nc3ccc(Br)cc13)N(Cc1ccccc1)CC2 | -43.5%
COc1ccccc1NC(=O)NCCCN1CCN(c2cccc(Cl)c2)CC1 | -73.7%
O=C(NC12CC3CC(CC(C3)C1)C2)c1cccc(OC(F)F)c1 | -55.2%
Cl.c1ccc2c(NCC3CCCO3)nc(N3CCOCC3)nc2c1 (stereo not drawn) | -49.5%
Cl.O=C(CCN1CCN(c2ccccc2F)CC1)c1ccc(Br)cc1 | -84.5%
CCc1ccc(NC(=O)CSc2ccc(-c3ccco3)nn2)cc1 | -16.6%
O=C(Nc1cc2c3c(c1)CC(=O)N3CCC2)c1ccccc1F | 0.297%
COc1ccc(CN2CCN(C(=O)c3cccs3)CC2)cc1.O=C(O)C(=O)O | -7.86%
COCC(=O)N1CCCC(C(=O)c2ccc3c4c(cccc24)CC3)C1 (stereo not drawn) | -21.2%
Brc1cccc(-c2nnc3sc(CNCc4ccco4)cn23)c1 | -60.3%
Cc1cc(C)cc(NC(=O)C(NCCN2CCOCC2)c2ccccc2)c1.O=C(O)C(=O)O (stereo not drawn) | -7.91%
COCCNC(=O)c1csc(Nc2cccc3ccccc23)n1 | -35.9%
Cn1c(CCCOc2ccc(Cl)cc2Cl)nnc1SCC(=O)Nc1cccc(F)c1 | -3.24%
CC(C)C(=O)N(Cc1ccc2c(c1)OCO2)Cc1ccccn1.Cl | -7.53%
Cc1ccc(NC(=O)c2cccc(S(=O)(=O)NCc3ccccc3)c2)nc1 | -50.7%
COc1ccc(N2CCN(C(CNC(=O)C(C)(C)C)c3cccnc3)CC2)cc1 (stereo not drawn) | -36.7%
O=C(COC(=O)c1cc2c(s1)CCCC2)NCc1ccccc1Cl | 1.44%
CCOC(=O)c1c(CC(C)C)csc1NC(C)=O | -2.62%
Cc1cccc(CN2CCN(CC(=O)NCCCN3CCN(c4ccc(F)cc4)CC3)C2=O)c1 | -69.8%
